# In all, about 8,300 sequences were measured (“log2 fold change of degron read counts, EGFP-low vs EGFP+ sorted cells (limma voom), compound-induced degradation”: median about -1.1, highest 2% from about 3.2 on). The list comes from a sample in which the highest values are over-represented; it also holds similar and randomly drawn sequences.
# T1: CRBN, Q96SW2
# T1 chain: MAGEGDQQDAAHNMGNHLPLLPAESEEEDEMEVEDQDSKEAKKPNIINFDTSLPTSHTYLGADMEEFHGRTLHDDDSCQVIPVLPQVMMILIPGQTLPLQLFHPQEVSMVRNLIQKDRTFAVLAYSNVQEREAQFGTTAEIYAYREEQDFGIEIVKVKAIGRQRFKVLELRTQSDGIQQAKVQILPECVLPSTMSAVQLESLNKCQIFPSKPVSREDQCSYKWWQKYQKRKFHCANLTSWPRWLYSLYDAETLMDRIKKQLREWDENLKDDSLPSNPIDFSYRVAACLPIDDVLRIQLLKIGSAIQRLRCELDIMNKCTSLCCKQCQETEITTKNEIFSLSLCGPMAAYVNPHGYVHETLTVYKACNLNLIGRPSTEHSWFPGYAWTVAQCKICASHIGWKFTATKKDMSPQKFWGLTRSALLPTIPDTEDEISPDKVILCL
# B1: 46F_47Q_49E_50Q_52G_53A_54A_55F_67L_, Q9UKT9 (peptide)
# chain: FQCEQCGAAFTQKGNLLRHIKL
# B2: 46L_47T_49N_50Q_52G_53F_54P_55C_67L_, Q9UKT9 (peptide)
# chain: LTCNQCGFPCTQKGNLLRHIKL
# B3: 46F_47T_49E_50V_52G_53A_54F_55F_67L_, Q9UKT9 (peptide)
# chain: FTCEVCGAFFTQKGNLLRHIKL
# B4: 46F_47S_49D_50Q_52G_53A_54M_55F_67L_, Q9UKT9 (peptide)
# chain: FSCDQCGAMFTQKGNLLRHIKL
# B5: 46F_47S_49P_50Q_52G_53A_54A_55F_67L_, Q9UKT9 (peptide)
# chain: FSCPQCGAAFTQKGNLLRHIKL
# B6: 46F_47W_49P_50I_52G_53H_54M_55F_67L_, Q9UKT9 (peptide)
# chain: FWCPICGHMFTQKGNLLRHIKL
# B7: 46L_47H_49P_50I_52G_53F_54M_55C_67L_, Q9UKT9 (peptide)
# chain: LHCPICGFMCTQKGNLLRHIKL
# B8: 46F_47V_49E_50Q_52G_53A_54T_55F_67L_, Q9UKT9 (peptide)
# chain: FVCEQCGATFTQKGNLLRHIKL
# B9: 46F_47L_49N_50Q_52G_53A_54D_55F_67L_, Q9UKT9 (peptide)
# chain: FLCNQCGADFTQKGNLLRHIKL
# B10: 46F_47Y_49E_50I_52G_53H_54E_55F_67L_, Q9UKT9 (peptide)
# chain: FYCEICGHEFTQKGNLLRHIKL
# B11: 46F_47Y_49P_50Q_52G_53A_54F_55F_67L_, Q9UKT9 (peptide)
# chain: FYCPQCGAFFTQKGNLLRHIKL
# B12: 46F_47L_49E_50V_52G_53A_54S_55F_67L_, Q9UKT9 (peptide)
# chain: FLCEVCGASFTQKGNLLRHIKL
# B13: 46F_47F_49E_50V_52G_53A_54S_55F_67L_, Q9UKT9 (peptide)
# chain: FFCEVCGASFTQKGNLLRHIKL
# B14: 46F_47N_49E_50V_52G_53A_54S_55F_67L_, Q9UKT9 (peptide)
# chain: FNCEVCGASFTQKGNLLRHIKL
# B15: 46F_47I_49N_50I_52G_53A_54G_55F_67L_, Q9UKT9 (peptide)
# chain: FICNICGAGFTQKGNLLRHIKL
# B16: 46F_47T_49E_50I_52G_53R_54F_55F_67L_, Q9UKT9 (peptide)
# chain: FTCEICGRFFTQKGNLLRHIKL
# B17: 46F_47S_49P_50I_52G_53H_54H_55F_67L_, Q9UKT9 (peptide)
# chain: FSCPICGHHFTQKGNLLRHIKL
# B18: 46F_47D_49P_50I_52G_53R_54V_55F_67L_, Q9UKT9 (peptide)
# chain: FDCPICGRVFTQKGNLLRHIKL
# B19: 46F_47L_49N_50V_52G_53A_54A_55F_67L_, Q9UKT9 (peptide)
# chain: FLCNVCGAAFTQKGNLLRHIKL
# B20: 46F_47C_49E_50I_52G_53A_54A_55F_67L_, Q9UKT9 (peptide)
# chain: FCCEICGAAFTQKGNLLRHIKL
# B21: 46F_47K_49E_50I_52G_53A_54A_55F_67L_, Q9UKT9 (peptide)
# chain: FKCEICGAAFTQKGNLLRHIKL
# B22: 46F_47S_49E_50I_52G_53A_54A_55F_67L_, Q9UKT9 (peptide)
# chain: FSCEICGAAFTQKGNLLRHIKL
# B23: 46F_47N_49E_50I_52G_53A_54A_55F_67L_, Q9UKT9 (peptide)
# chain: FNCEICGAAFTQKGNLLRHIKL
# B24: 46F_47T_49E_50I_52G_53A_54A_55F_67L_, Q9UKT9 (peptide)
# chain: FTCEICGAAFTQKGNLLRHIKL
# B25: 46F_47A_49N_50V_52G_53A_54M_55F_67L_, Q9UKT9 (peptide)
# chain: FACNVCGAMFTQKGNLLRHIKL
# B26: 46F_47F_49D_50Q_52G_53A_54A_55F_67L_, Q9UKT9 (peptide)
# chain: FFCDQCGAAFTQKGNLLRHIKL
# B27: 46L_47L_49E_50I_52G_53F_54V_55C_67L_, Q9UKT9 (peptide)
# chain: LLCEICGFVCTQKGNLLRHIKL
# B28: 46L_47A_49E_50I_52G_53F_54V_55C_67L_, Q9UKT9 (peptide)
# chain: LACEICGFVCTQKGNLLRHIKL
# B29: 46L_47S_49E_50I_52G_53F_54V_55C_67L_, Q9UKT9 (peptide)
# chain: LSCEICGFVCTQKGNLLRHIKL
# B30: 46L_47W_49E_50I_52G_53F_54V_55C_67L_, Q9UKT9 (peptide)
# chain: LWCEICGFVCTQKGNLLRHIKL
# B31: 46L_47F_49E_50I_52G_53F_54V_55C_67L_, Q9UKT9 (peptide)
# chain: LFCEICGFVCTQKGNLLRHIKL
# B32: 46L_47Y_49E_50I_52G_53F_54V_55C_67L_, Q9UKT9 (peptide)
# chain: LYCEICGFVCTQKGNLLRHIKL
# B33: 46L_47C_49E_50I_52G_53F_54V_55C_67L_, Q9UKT9 (peptide)
# chain: LCCEICGFVCTQKGNLLRHIKL
# B34: 46L_47Q_49E_50I_52G_53F_54V_55C_67L_, Q9UKT9 (peptide)
# chain: LQCEICGFVCTQKGNLLRHIKL
# B35: 46L_47K_49E_50I_52G_53F_54V_55C_67L_, Q9UKT9 (peptide)
# chain: LKCEICGFVCTQKGNLLRHIKL
# Biological target: T1, CRBN, Q96SW2
# Experiment: log2 fold change of degron read counts, EGFP-low vs EGFP+ sorted cells (limma voom), compound-induced degradation; higher = more compound-induced degradation of the degron-EGFP fusion; degrons are variants of IKZF1/3 zinc finger 2; compound dose not given here
# Settings: Jurkat, 18 h
# [1] = compound: compound 19 (5-tert-butyl-thalidomide)
# [2] = compound: compound 22 (5-morpholino-thalidomide)
# [3] = compound: compound 33 (diphenyl IMiD analogue)
# 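Further: pooled lentiviral library of zinc finger degron-EGFP fusions in mCherry-positive Jurkat cells, FACS-sorted after compound exposure, with degron abundance counted by next-generation sequencing.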
Sequence,log2 fold change of degron read counts [1],log2 fold change of degron read counts [2],log2 fold change of degron read counts [3],log2 fold change of degron read counts (compound: thalidomide)
B1,-0.398,0.724,0.313,3.01
B2,-2.43,-2.96,-2.54,-1.71
B3,-0.934,-0.537,0.743,0.936
B4,-1.8,-2.9,-1.87,-2.82
B5,0.138,-0.952,1.89,-0.879
B6,-0.107,-0.117,0.131,-0.274
B7,2.17,2.35,2.28,1.44
B8,-2.6,-1.48,0.0752,-0.452
B9,-2.76,-3.21,-2.79,-2.29
B10,-2.18,-2.9,-1.81,-2.55
B11,0.239,0.269,0.837,-1.07
B12,1.64,-0.285,1.43,1.45
B13,3.45,3.66,2.48,1.61
B14,3.22,1.38,0.489,0.435
B15,-0.991,1.17,1.13,1.71
B16,-1.56,-2.16,-1.26,-1.11
B17,-1.98,-2.66,-2,-1.93
B18,-0.729,-0.635,1.53,1.97

Sequence,log2 fold change of degron read counts [1],log2 fold change of degron read counts [2],log2 fold change of degron read counts [3],log2 fold change of degron read counts (compound: thalidomide)
B19,-1.6,-2.27,-0.522,-0.568
B20,3.72,3.1,2.29,2.46
B21,2.15,-0.809,-1.83,0.606
B22,3.56,2.95,2.24,2.15
B23,3.08,1.75,0.0717,0.718
B24,3.16,3.21,2.33,3.02
B25,0.511,-0.724,-0.968,-1.44
B26,0.0639,-0.343,-0.617,-2.46
B27,-0.934,-1.38,0.0357,1.04
B28,2.04,1.25,-0.215,-0.0645
B29,1.2,1.38,0.553,0.403
B30,2.88,3.17,2.26,0.659
B31,3.27,3.45,1.38,1.31
B32,3.3,3.29,2.43,0.954
B33,0.511,0.955,1.53,1.13
B34,-0.0768,1.31,1.38,3.4
B35,-1.72,-2.04,-2.48,-0.691

# Source: the supplement of paper PMC12645437, “Orthogonal IMiD-Degron Pairs Induce Selective Protein Degradation in Cells” (ACS Chemical Biology, 2025)
